# High-throughput results from PubChem BioAssay.
# Sampled rows, rich in hits. Any-hit rate of the full collection: about 7.3%.
# Vaccinia Venus: qHTS for Stage-Specific Inhibitors of Vaccinia Orthopoxvirus: Venus Reporter Primary qHTS. Vaccinia virus Venus reporter expression, fluorescence. Potency, µM (top dose mostly 36.5 µM), inactives show at the top dose activity change, negative = inhibition, most hits filed as inhibitors. 330,000 compounds, 0.46% hits. AID 720580, 2013; calls by dose curve; tested in A549 cells; note: potency is the fitted concentration of half-maximal effect; nearly all actives have a fitted effect of over 30% in size
# HCMV inh: qHTS Assay for inhibitors of the human cytomegalovirus (HCMV). HFF cells, HCMV-luciferase reporter, 72 h; hits give low values. activity change, negative = inhibition, % at 57.5 µM. 410,000 compounds, 4.5% hits. AID 1259415, 2018; in the data active = activity change below about -60%; inconclusive = no clear call, values can overlap the other calls; inactive = above about -39%
#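 Inhibition of viral replication was scored as loss of reporter luminescence in HFFs infected with HCMV-luciferase (MOI 1 PFU/cell) for 72 h; compounds tested at 2 doses, normalized to buffer and Salinomycin controls.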
# VACV mCherry inh: qHTS for Stage-Specific Inhibitors of Vaccinia Orthopoxvirus: mCherry Reporter Primary qHTS. AID 720579, 2013. 310,000 compounds, 0.63% hits. Potency, µM (highest dose often 36.5 µM), for the others: top-dose activity change, negative = inhibition, usual class: inhibitors. Vaccinia virus mCherry reporter infection, fluorescence; calls by dose curve; tested in A549 cells; note: potency is the fitted concentration of half-maximal effect; nearly all actives have a fitted effect of over 35% in size
# HCV inhibitor: qHTS Assay for Inhibitors of Hepatitis C Virus (HCV). 340,000 compounds, 3.4% hits. Potency, µM (top dose mostly 41.8 µM), without a hit: at the highest dose activity change, negative = inhibition, actives largely listed as inhibitors. Huh7.5.1 HCVcc-Cre infection, luciferase reporter, 44 h; active = well fitted inhibition curve with a large enough effect; inconclusive = small, poorly fitted or top-dose-only effect, or another doubt; inactive = no such curve, though single readings can be large or run the other way; note: potency is the fitted concentration of half-maximal effect
#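 1,000 cells/well; 4 h culture; + compound; + HCVcc-Cre (~0.5 moi); 44 h; luciferase substrate, RT 15 min; read 15 sec.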
# FMDV inh: High Throughput Screening for Foot and Mouth Disease Virus Antivirals; 410,000 compounds, 1.2% hits; AID 1159524, 2015; FMDV antiviral cell-based qHTS; Potency, µM (highest dose often 57.9 µM), for inactives: at the highest dose activity change, negative = inhibition, usual class: inhibitors; calls by dose curve; tested in HEK293T cells; note: read-out not given here; potency is the fitted concentration of half-maximal effect; nearly all actives have a fitted effect of over 45% in size
# Active calls of the source: *; i = inactive; ? = inconclusive; nt = not tested or not shown; + = active, no number; [ ] = dose if it differs, or a comment. % is set by controls: 0 for no effect and ±100 for the full control effect.
SMILES,Vaccinia Venus,HCMV inh,VACV mCherry inh,HCV inhibitor,FMDV inh
Nc1ccc(C(=O)n2c3ccccc3c3ccccc32)cc1,?,-79.1*,nt,?,?
COc1ccc(OC)c(CNc2ncnc3c2nc2n3CCCC2)c1,3.3%,-30.6,-12.5%,nt,-5.1%
O=C(Oc1ccc([N+](=O)[O-])cc1)c1cc(-c2ccccc2)nc2ccccc12,-8.8%,-6.6,nt,1.6%,20µM*
C=CCC[C@H](Cc1ccc(F)cc1)C(=O)OC[C@H](Cc1c[nH]c2ccccc12)NC(=O)[C@H](CC=C)CC(=O)N(CCO)Cc1ccccc1,22.4µM*,56.4,?,?,-26.7%
COc1ccc(N2CCN(C(=O)Cc3coc4cc(C)ccc34)CC2)cc1,-4.5%,-5.7,-6.6%,-8.9%,-9.1%
CCCC(=O)Nc1nn(C)c2nc3c(C)cccc3cc12,-5.2%,33.4,-9.0%,5.7%,6.7%
COC(=O)c1[nH]c2c(c1C)C(=O)CC(c1cccc(OC)c1)C2 (centres undefined),?,?,?,?,-21.2%
CCOC(=O)C1(Cc2cccc(OC)c2)CCN(Cc2cccc(OC)c2O)CC1,-10.5%,-73.0*,-21.5%,?,25.1µM*
COC(=O)Nc1ccc2ccc3c(NC(=O)OC)ccc4ccc1c2c43,-19.3%,-23.3,-16.8%,12.6µM*,-15.7%
CN=c1scc(C)n1/N=C/c1ccc(O)cc1,-13.8%,81.8,nt,?,29.2%
COCC1CCN(C(=O)c2cc(COc3cccc4cnccc34)on2)CC1,-16.2%,+,-11.2%,7.08µM*,?
O=[N+]([O-])c1ccc(/C=C/c2ccc3cccc([N+](=O)[O-])c3n2)cc1,-11.2%,?,-3.8%,-8.9%,-10.2%
CCCCc1nc(Cl)c(CO)n1Cc1ccc(-c2ccccc2-c2nn[nH]n2)cc1,-13.6%,1.4,-11.4%,0.562µM*,-21.7%
O=Nc1c(O)ccc2cc(S(=O)(=O)O)ccc12,-6.5%,nt,-8.7%,16.7%,0.0%
O=C(NCCN1CCC(n2c(=O)[nH]c3ccccc32)CC1)c1ccc(C(F)(F)F)cc1C(F)(F)F,-12.7%,?,-21.1%,nt,20µM*
CSc1ccc(NC(=O)N2CC=C(n3c(=O)[nH]c4ccccc43)CC2)cc1,-29.5%,-15.4,-16.1%,10µM*,?
CC(C)NC(=O)COC(=O)c1ccccc1OCC(=O)Nc1ccc(Br)cc1,-6.8%,nt,-11.9%,nt,nt
O=C(O)c1ccc([N+](=O)[O-])c(CS(=O)(=O)c2ccccc2)c1,-25.5%,-27.5,-6.3%,-0.8%,-12.6%
Cc1ccc(C(=O)Nc2cccc(C(=O)OCc3cc(=O)n4c5c(sc4n3)CCCC5)c2)cc1,-14.8%,-88.2*,-14.0%,nt,-18.5%
CCn1nnc(-c2ccccc2NC(=O)c2cc(OC)c(OC)c(OC)c2)n1,-18.9%,11.3,-24.4%,?,nt
Cc1cccc(NC(=O)c2ccc(N3C(=O)C4C5C=CC(C6CC56)C4C3=O)cc2)c1 (centres undefined),nt,35.6,nt,?,25.1µM*
O=C1c2ccccc2C(c2nnnn2-c2ccc3c(c2)OCCO3)N1Cc1ccco1 (centres undefined),-5.0%,?,-10.6%,nt,-11.9%
Cc1ccc(COC(=O)c2ccc(-c3nnn(Cc4ccc(C)cc4)n3)cc2)cc1,-4.4%,1.4,-4.0%,nt,-21.3%
CCc1cccc2c(C(=O)COC(=O)c3ccc([N+](=O)[O-])s3)c[nH]c12,nt,61.0,nt,28.2µM*,-21.8%
COc1ccccc1-c1c(C(F)(F)F)oc2cc(OS(C)(=O)=O)ccc2c1=O,-16.1%,29.8,-16.2%,?,31.6µM*
O=[N+]([O-])c1ccc(S(=O)(=O)N2CCn3cccc3C2c2ccccc2F)cc1 (centres undefined),?,-2.2,11.2µM*,nt,?
Cc1cc(=O)[nH]c(SCC(=O)Nc2ccc3c(c2)CCC3)c1C#N,nt,-76.6*,nt,-3.1%,19.0%
O=C(COc1ccccc1)N1CCN(c2ncccn2)CC1,-0.7%,-26.2,3.5%,20.0%,-10.9%
COc1ccccc1NS(=O)(=O)c1cc(NC(=O)Cc2n[nH]c(=O)c3ccccc23)ccc1Cl,-14.1%,15.6,-8.3%,3.16µM*,?
CCOc1cccc2sc(Cl)nc12,-19.7%,27.6,-7.4%,26.6%,-3.7%
